Most compounds without a hit are left out; they make up all but 8% or so of the library.
MCF10A rereplic = A quantitative high throughput screen for small molecules that induce DNA re-replication in MCF 10a normal breast cells; MCF 10A DNA re-replication, Hoechst nuclear intensity, 48 h; actives 2.9% (n = 350,000); Potency, µM (top dose mostly 46.1 µM), for inactives: at the highest dose activity, positive = re-replication, hits mostly activators; also: % of control where 0% means no effect; nearly all actives have a fitted effect of over 50% in size
HT1080NT lethal = qHTS for induction of synthetic lethality in tumor cells producing 2HG: qHTS for the HT-1080-NT fibrosarcoma cell line; HT-1080-NT fibrosarcoma viability, CellTiter-Glo ATP luminescence, 48 h; Potency, µM (doses to about 46.1 µM), without a hit: at the top dose activity, negative = less viability, usual class: cytotoxic; actives 1.6% (n = 360,000); AID 686970, 2013;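 also: NT is the 2HG producing partner of a matched IDH1 knockdown line; 0% = DMSO-treated cells and -100% = media-only wells without cells; nearly all actives have a fitted effect of over 55% in size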
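Read-out is CellTiter-Glo luminescence after 10 minutes at room temperature, following 48 hours' compound treatment of HT-1080-NT cells (750 cells/well, RPMI, 5% FBS, 37 degrees C).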
KB-3-1 cytotox = qHTS assay for MDR1-selective chemotherapeutics: Primary screen using the parental adenocarcinoma cell KB-3-1. KB-3-1 viability, CellTiter-Glo ATP luminescence, 72 h. Potency, µM (doses to about 46.1 µM), actives largely listed as cytotoxic. AID 1347075, 2019. actives 1.4% (n = 400,000); also: % is scaled to controls: 0 for no effect and ±100 for the full control effect; nearly all actives have a fitted effect of over 60% in size
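Cytotoxicity in the drug-sensitive parental line KB-3-1 was scored as loss of CellTiter-Glo luminescence following 72 h incubation with compound. Values come from curve fitting of normalized concentration-response data.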
SW480 rerep = A quantitative high throughput screen for small molecules that induce DNA re-replication in SW480 colon adenocarcinoma cells. AID 624297, 2012. SW480 DNA re-replication, Hoechst DNA content imaging, 48 h. actives 1.8% (n = 340,000). Potency, µM (highest dose often 46.1 µM), without a hit: at the highest dose re-replication activation, hits mostly activators; also: % of control where 0% means no effect; nearly all actives have a fitted effect of over 55% in size
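Quantitative HTS format with DMSO vehicle controls; 48 hr drug incubation at 37 C, then 40 min Hoechst staining and scanning imager measurement at 405 nm excitation.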
HT1080 IDH1KD tx = qHTS for induction of synthetic lethality in tumor cells producing 2HG: qHTS for the HT-1080-IDH1KD cell line; AID 686971, 2013; Potency, µM (highest dose often 46.1 µM), for inactives: at the highest dose activity, negative = toxicity, actives largely listed as cytotoxic; HT-1080 IDH1 knockdown viability, ATP luminescence, 48 h; actives 2% (n = 360,000);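 also: 0% = DMSO wells and -100% = cell-free medium wells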
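CellTiter-Glo luminescence after 48 h compound exposure at 37 degrees C of IDH1-knockdown HT-1080 cells in 5% FBS RPMI. %Activity scaled between DMSO wells and cell-free media wells, with curves fitted and assigned curve classes.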
KB-V1 MDR tox = qHTS assay for MDR1-selective chemotherapeutics: Primary screen using the drug-selected MDR subline cells KB-V1; Potency, µM (series often up to 46.1 µM), hits mostly cytotoxic; actives 3.4% (n = 400,000); KB-V1 MDR cells viability, CellTiter-Glo, 72 h; AID 1347076, 2019; also: % is scaled to controls: 0 for no effect and ±100 for the full control effect; nearly all actives have a fitted effect of over 60% in size
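KB-V1 MDR subline cells in DMEM (phenol-red free, 10% FBS) exposed to compounds in qHTS concentration series for 72 h at 37 degrees C. Viability read by CellTiter-Glo luminescence; concentration-effect curves fitted after normalization and correction.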
The depositor's hits bear a star; i = inactive; u = inconclusive; x = not tested or not shown; [ ] = remark or other dose. Calls follow the shape of the dose curve; as a rule, active = well fitted curve in the direction sought with a large enough effect; inconclusive = small, poorly fitted or top-dose-only effect, or another doubt; inactive = no such curve, though single readings can be large; an effect the other way counts as inactive or inconclusive. Potency is read from the fitted curve at half-maximal effect.

SMILES	MCF10A rereplic	HT1080NT lethal	KB-3-1 cytotox	SW480 rerep	HT1080 IDH1KD tx	KB-V1 MDR tox
O=C1CCc2cc(S(=O)(=O)Nc3cccc(B(O)O)c3)ccc2N1	x	x	i	x	x	i
Cc1cccc(-n2c(-c3csc4ccccc34)n[nH]c2=S)c1	28.3%	1.7%	i	-1.1%	3.5%	i
Cc1ccc(C(=O)Nc2ccc(-n3c(C)nc4ccccc4c3=O)cc2)cc1[N+](=O)[O-]	x	x	i	x	x	i
O=C(COC(=O)Cn1cnc2ccccc21)Nc1ccc2c(c1)C(=O)c1ccccc1C2=O	u	-20.5%	i	6.51µM*	-10.7%	i
OC(CNc1nc(C(F)(F)F)nc2ccccc12)c1ccccc1 (stereo not given)	-2.2%	u	u	3.0%	u	11.6µM*
COc1cccc(C(c2sc3nc(-c4ccco4)nn3c2O)N2CCC(C)CC2)c1 (stereo not given)	x	x	i	x	x	i
COc1ccccc1NS(=O)(=O)c1ccc(NC(=O)N2CCCCC2)cc1	0.7%	6.9%	i	-7.7%	7.5%	i
O=C(O)CCC(=O)N1N=C(c2ccccc2)CC1c1ccc2c(c1)OCO2 (stereo not given)	0.3%	-10.2%	i	1.5%	-8.0%	i
CCOC(=O)c1sc(C)c2c1NC(C)(c1cccs1)NC2=O (stereo not given)	-0.7%	-27.8%	i	6.7%	u	5.17µM*
O/N=C\c1ccc(-c2ccccc2)o1	-78.8%	16.5%	i	u	17.1%	i
CCn1c2ccccc2c2nnc(SCCCn3c(=O)[nH]c4ccccc43)nc21	u	-1.1%	i	u	17.1%	u
COc1ccc2nc3sc(C(=O)NCCCN4CCc5ccccc5C4)cc3cc2c1	u	-12.3%	i	u	-13.4%	5.8µM*
CC(=Nc1ccccc1)C1=C(O)C(Cc2ccccc2)NC1=O (stereo not given)	u	0.581µM*	0.0065µM*	0.164µM*	u	i
CC(=O)Nc1ccc(-c2cn3cc(C)ccc3n2)cc1	2.0%	1.4%	i	2.4%	6.8%	16.4µM*
Cc1cc2c(cc1C)NC(CC(=O)Nc1cccc(C)c1C)C(=O)N2 (stereo not given)	x	x	i	x	x	i
COC(=O)[C@@]12C[C@@H](CC(=O)NCc3ccccc3)C(=O)N(CCc3ccc(OC)c(OC)c3)C1=CCC(C)(C)C2	x	-21.4%	i	x	-3.9%	u
c1coc(CNc2nc(N3CCCCC3)nc3ccccc23)c1	5.1%	u	u	-1.2%	u	u
CCC1CSC(Nc2ccc(C(=O)/C=C/c3ccc(OC)c(OC)c3)cc2)=N1 (stereo not given)	u	u	u	u	u	2.91µM*
COc1cccc(/C=N/n2c(-c3ccco3)nc3ccccc3c2=O)c1	u	-9.0%	i	u	-1.0%	2.59µM*
COc1ccc(S(=O)(=O)Oc2ccc3cccc(N)c3c2)cc1	u	-23.1%	u	u	-26.9%	u
CCOc1ccc(NC(=O)CCNS(=O)(=O)c2ccc3c(c2)CC(C)N3C(C)=O)cc1 (stereo not given)	10.2%	-2.3%	i	-27.3%	9.2%	u
Cc1c(NC(=O)COC(=O)C23CC4CC(CC(O)(C4)C2)C3)c(=O)n(-c2ccccc2)n1C	-3.2%	-2.9%	i	-9.6%	-0.1%	i
COc1cccc(NC(=O)c2cc3c(-c4ccc(Cl)cc4)nn(C)c3s2)c1	x	x	i	x	x	i
CCc1nnc(NS(=O)(=O)c2ccc(N/C=C/C(=O)c3ccc(C)cc3)cc2)s1	18.4µM*	-7.3%	i	-12.4%	-6.5%	i
Cc1ccc2c(COC(=O)c3ccccc3Cl)cc(=O)oc2c1	-3.2%	1.2%	i	-8.6%	9.8%	i
SMILES	MCF10A rereplic	HT1080NT lethal	KB-3-1 cytotox	SW480 rerep	HT1080 IDH1KD tx	KB-V1 MDR tox
COc1ccccc1N1CCN(c2ccnc3cc(Cl)ccc23)CC1	2.59µM*	3.66µM*	6.51µM*	8.2µM*	7.31µM*	u
CCC(=O)Nc1cc(ON=C(C)C)cc([N+](=O)[O-])c1	-3.0%	-1.2%	i	-4.9%	7.9%	i
CCN1CCc2nc3sc(C(=O)c4ccccc4)c(N)c3cc2C1	x	x	8.2µM*	x	x	u
O=C(c1ccccc1)[C@@H]1[C@@H]2C(=O)N(c3ccc(F)cc3)C(=O)[C@@H]2C2CCCN21 (stereo not given in full)	u	u	u	u	23.1µM*	i
CCOC(=O)c1ccc(NC(=O)c2csnn2)cc1	x	x	i	x	x	i
O=C(c1ccccc1)c1ccc(Cn2cc(CCCO)nn2)cc1	7.9%	0.0%	i	-12.2%	0.8%	i
O=C(c1ccc(CNS(=O)(=O)c2ccccc2)cc1)N1CCN(c2ccccn2)CC1	-5.1%	-13.7%	i	1.2%	-9.9%	u
Cc1cccc(C(=O)N[C@H](C(=O)Nc2nc3ccccc3[nH]2)C(C)C)c1	5.8µM*	5.8µM*	5.17µM*	5.8µM*	5.8µM*	u
CS(=O)(=O)N(CC(=O)N/N=C/c1ccccc1C(=O)O)c1cccc(Cl)c1Cl	0.9%	2.3%	i	5.3%	-8.9%	i
COc1cc2c(cc1NC(=O)COC(=O)[C@@H](NC(=O)c1ccccc1F)C(C)C)oc1ccccc12	-0.6%	3.6%	i	-13.8%	9.4%	16.4µM*
c1ccc(-c2noc(-c3ccncc3)n2)nc1	-18.4%	11.2µM*	u	1.8%	u	i
COc1ccc(C2=NN(C3=NN=C(N)Cc4ncnn43)C(O)(C(F)(F)F)C2)cc1 (stereo not given)	0.581µM*	22.7%	i	-4.9%	0.0%	u
C/C(=N\NC(=O)COc1ccc(C(C)(C)C)cc1)c1ccc(N2CCOCC2)cc1	9.2µM*	u	i	-81.4%	-24.8%	i
COc1ccc(N(C(=O)c2ccc(OC)c(OC)c2)S(=O)(=O)c2ccc(Cl)cc2)cc1	x	x	i	x	x	i
CN(CCN(C)c1nc(-c2cccs2)nc2ccccc12)C(=O)OC(C)(C)C	x	-20.9%	x	x	-25.3%	x
CCC(=O)NC(c1ccc(C)cc1)c1cc([N+](=O)[O-])c2cccnc2c1O (stereo not given)	u	16.4µM*	u	u	13µM*	i
N#Cc1c(-c2ccc(Cl)cc2)c(-c2ccc(Cl)cc2)nn(CCOC(=O)CCC(=O)O)c1=O	1.84µM*	5.17µM*	2.31µM*	u	7.31µM*	7.31µM*

Compound activity: PubChem BioAssay, National Center for Advancing Translational Sciences (NCATS)
